Assay results published in PubChem BioAssay (NCATS).
Records with an inconclusive call do not appear. Active and inactive are the calls of the source. Calls follow the shape of the dose curve; as a rule, active = well fitted inhibition curve with a large enough effect; inconclusive = small, poorly fitted or top-dose-only effect; inactive = flat fitted curve, though single readings scatter.

Legend:
Assay in all cases: qHTS profiling for inhibitors of Plasmodium falciparum proliferation (AID 504749); also: nearly all actives have a fitted effect of over 60% in size
Conditions in all cases: P. falciparum in erythrocytes, SYBR Green DNA, 72 h; series mostly up to 28.7 µM
AA1029 = tested on: AA1029
How it was run: (§1)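 P. falciparum-infected erythrocytes (0.3% parasitemia, 2.5% hematocrit final) were exposed to compounds for 72 h at 37 C in 5% CO2, then lysed with SYBR Green buffer overnight at room temperature; parasite DNA fluorescence was normalized to artemisinin and DMSO controls.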

CP211 = tested on: CP211
How it was run: as §1

CP215 = tested on: CP215
How it was run: as §1

CP260 = tested on: CP260
How it was run: as §1

CP297 = tested on: CP297
How it was run: as §1

CP315 = tested on: CP315
How it was run: as §1

CP335 = tested on: CP335
How it was run: as §1

DIV14 = tested on: DIV14
How it was run: as §1

DIV17 = tested on: DIV17
How it was run: as §1

DIV30 = tested on: DIV30
How it was run: as §1

FAB9 = tested on: FAB9
How it was run: as §1

GB4 = tested on: GB4
How it was run: as §1

ICS = tested on: ICS
How it was run: as §1

JCK = tested on: JCK
How it was run: as §1

N140 = tested on: N140
How it was run: as §1

P93_24 = tested on: P93_24
How it was run: as §1

PAD = tested on: PAD
How it was run: as §1

PC15 = tested on: PC15
How it was run: as §1

TAB165 = tested on: TAB165
How it was run: as §1

W2 = tested on: W2
How it was run: as §1

Measured: Potency
Potency is read from the fitted curve at half-maximal effect.

CC1CCC(C(C)C)C(O)C1 (stereo not given)
inactive: all assays above

Cc1ccc(S(=O)(=O)NC(=O)NC(C)Cc2ccccc2)cc1 (stereo not given)
inactive: all assays above

CC(C)C[C@@H](NC(=O)[C@@H](Cc1ccccc1)NC(=O)c1cnccn1)B(O)O
active: AA1029 112 nM | CP211 757 nM | CP215 675 nM | CP260 100 nM | CP297 379 nM | CP315 379 nM | CP335 107 nM | DIV14 601 nM | DIV17 426 nM | DIV30 338 nM | FAB9 141 nM | GB4 120 nM | ICS 44.7 nM | JCK 141 nM | N140 100 nM | P93_24 158 nM | PAD 141 nM | PC15 316 nM | TAB165 70.8 nM | W2 60.1 nM

CC(C)(C)C(=O)OCC(=O)C1CCC2C3CCC4=CC(=O)CCC4(C)C3CCC12C (stereo not given)
inactive: all assays above

C=C1[C@@H]2CC[C@H](C2)C1(C)C
inactive: all assays above

CC1(C)C2CC[C@]1(C)[C@@H](O)C2
inactive: all assays above

CO[C@H]1OC2O[C@@]3(C)CC[C@H]4[C@H](C)CC[C@@H]([C@H]1C)[C@@]24OO3 (stereo not given in full)
active: AA1029 31.6 nM | CP211 75.7 nM | CP215 30.1 nM | CP260 14.1 nM | CP297 23.9 nM | CP315 95.3 nM | CP335 23.9 nM | DIV14 10.7 nM | DIV17 12 nM | DIV30 15.1 nM | FAB9 22.4 nM | GB4 13.5 nM | ICS 4.5 nM | JCK 12600 nM | N140 12.6 nM | P93_24 10 nM | PAD 20 nM | PC15 11.2 nM | TAB165 22.4 nM | W2 6 nM

C/C1=C2/[N-]C(C(CC(N)=O)[C@@]2(C)CCC(=O)NCC(C)OP(=O)([O-])O[C@H]2[C@@H](O)[C@@H](n3cnc4cc(C)c(C)cc43)O[C@@H]2CO)[C@]2(C)N=C(/C(C)=C3N=C(/C=C4N=C1C(CCC(N)=O)C\4(C)C)[C@@H](CCC(N)=O)[C@]\3(C)CC(N)=O)[C@@H](CCC(N)=O)[C@]2(C)CC(N)=O.CC(=O)O.[Co] (stereo not given in full)
active: W2 601 nM
inactive: all other assays above

CC(=O)NC[C@@H]1CN(c2ccc(N3CCOCC3)c(F)c2)C(=O)O1
inactive: all assays above

CC(c1ncncc1F)[C@](O)(Cn1cncn1)c1ccc(F)cc1F (stereo not given in full)
inactive: all assays above

C=NC(C(=O)NC1C(=O)N2C1SC(C)(C)C2C(=O)O)c1ccccc1 (stereo not given)
inactive: all assays above

CC[C@@H]1/C=C(\C)C[C@H](C)C[C@H](OC)[C@H]2O[C@@](O)(C(=O)C(=O)N3CCCC[C@H]3C(=O)O[C@H](/C(C)=C/[C@@H]3CC[C@H](Cl)[C@H](OC)C3)[C@H](C)[C@@H](O)CC1=O)[C@H](C)C[C@@H]2OC
inactive: all assays above

C=CCn1c(=O)n(C2OC(CO)C(O)C2O)c2nc(N)[nH]c(=O)c21 (stereo not given)
inactive: all assays above

O=c1[nH]c(=O)n(C2C[C@H](O)[C@@H](CO)O2)cc1C(F)(F)F (stereo not given in full)
inactive: all assays above

Cc1cnc(C(=O)O)cn1
inactive: all assays above

O=c1ccn(C2OC(COP(=O)(O)OC3C(CO)OC(n4ccc(=O)[nH]c4=O)C3O)C(O)C2O)c(=O)[nH]1 (stereo not given)
inactive: all assays above

Cc1cn([C@H]2CC(F)[C@@H](CO)O2)c(=O)[nH]c1=O (stereo not given in full)
inactive: all assays above

CO/N=C(/C(=O)N[C@@H]1C(=O)N2C(C(=O)O)=C(C[n+]3ccc(N)n3CCO)CS[C@H]12)c1csc(N)n1
inactive: all assays above

CCN(CC)C(=O)Nc1ccc(OC[C@H](O)CNC(C)(C)C)c(C(C)=O)c1
inactive: all assays above

CCCCC/C(C=O)=C/c1ccccc1
inactive: all assays above

COC(c1ccccc1)(c1ccccc1)C(Oc1nc(C)cc(C)n1)C(=O)O (stereo not given)
inactive: all assays above

CC(=O)OCC(=O)[C@@]1(O)CCC2C3CCC4=CC(=O)C=CC4(C)C3C(O)C[C@]21C (stereo not given in full)
inactive: all assays above

C=C(NCc1ccccc1)c1ccccc1O
inactive: all assays above

CC(=O)NC1[C@H](O)C[C@@](O)(C(=O)O)O[C@H]1[C@H](O)[C@H](O)CO (stereo not given in full)
inactive: all assays above
